Measured values reported in ChEMBL document CHEMBL3988442, “University of Dundee, Small-Polar-MMV Screening Library” (2021).
The whole screen tested about 48,000 compounds, of which about 13,000 (27%) showed an effect of 50% or more. The list shows a part of the results.

Tested on: Wolbachia pipientis
Test: Anti-Wolbachia Cell-Based Screen
Assay type: functional
Parameters: scale not given: in the data most compounds retested in dose-response had high values
Conditions: 5 µM

Row | Compound | Percent Effect
1 | CCOc1ccc(C(=O)CCC(=O)NCc2csc(N)n2)cc1C | 5.175%
2 | CCN(CC(=O)NC)C(=O)Cc1csc(C(C)C)n1 | -3.04%
3 | CC(C)(C)c1nc(CN2CCC3(CCCO3)CCC2=O)no1 (stereo not drawn) | -4.31%
4 | O=C(Cn1cccn1)N1CCC(Oc2cnccn2)CC1 | 4.434%
5 | CNc1ncccc1CN1CCCCC1c1cc(C)n2ccnc2n1 (stereo not drawn) | 94%
6 | O=C(CN1CCOC(Cn2cccn2)C1)Nc1ccncc1 (stereo not drawn) | -3.889%
7 | CS(=O)(=O)c1cccc2c1CCCN2C(=O)Cc1cccc(F)c1 | 14.6%
8 | COc1ccc(CN(C(=O)C2CCCS2)c2ccncc2)cc1 (stereo not drawn) | -11.82%
9 | Cc1cccc(NC2CCN(C(=O)Nc3cc(F)cc(F)c3)CC2)n1 | -9.024%
10 | CN(Cc1ccc2nsnc2c1)C(=O)CCc1cc2n(n1)CCCNC2 | -10.43%
11 | CCN(CCOc1ccc(F)cc1)C(=O)c1ccncc1Cl | 2.739%
12 | Cc1noc(C(C)N2CCN(Cc3noc(C4CC4)n3)CC2)n1 (stereo not drawn) | 1.427%
13 | CC1CN(C(=O)Nc2cc(C(F)(F)F)c[nH]c2=O)CCO1 (stereo not drawn) | 83.43%
14 | O=c1c(-c2ccnc(NC3CCCCC3)n2)cnc2sc(Cl)cn12 | 123.9%
15 | O=C(CSCc1ccccn1)N(Cc1ccsc1)C1CC1 | -10.63%
16 | CC(=O)NCC(=O)N1CCN(Cc2cccnc2)c2ncccc2C1 | -23.25%
17 | Cc1cc(=O)[nH]c(=O)n1COCc1ccccc1 | 71.08%
18 | Cc1nc(NC2CCS(=O)(=O)CC2)cc(C2CCCNC2)n1 (stereo not drawn) | 5.772%
19 | CC(C)CN(Cc1ccc(O)c(C(=O)O)c1)Cc1cnn(C)c1 | -4.31%
20 | Cn1cc(CN2CCOC(c3cccc(-c4cccc(F)c4)n3)C2)cn1 (stereo not drawn) | 143.3%
21 | CCc1nc2n(n1)CC(NCc1nc3ccccc3nc1C)CC2 (stereo not drawn) | -12.92%
22 | Cn1c(=O)oc2cc(Nc3ncc(C#N)cc3Cl)ccc21 | -1.67%
23 | O=C(O)C(F)(F)F.O=C(O)c1cc2c(nc1-c1ccsc1)CCN(C(=O)C1CC1)CC2 | -4.061%
24 | CN1CCC/C1=N\S(=O)(=O)c1ccc(NC(=O)c2ccsc2)cc1 | 106.5%
25 | NC(=O)C1(c2cnccn2)CCCN1Cc1ccncc1 (stereo not drawn) | 100.7%
26 | CN(C)CC(=O)N1Cc2nnn(C)c2C(COCc2ccccn2)C1.O=C(O)C(F)(F)F.O=C(O)C(F)(F)F (stereo not drawn) | 6.818%
27 | Fc1ccc(C2CN(CCc3ccncc3)CCO2)cc1 (stereo not drawn) | 89.73%

Row | Compound | Percent Effect
28 | CC(=O)N1CCC(CCNC(C)c2cc(C)cc(C)c2)CC1 (stereo not drawn) | -3.402%
29 | COc1ccc(S(=O)(=O)N2CCC(OCc3ccccn3)C2)cc1Br (stereo not drawn) | 4.781%
30 | CC(Cn1ccnc1)NC(=O)N1CCCN(Cc2cccs2)CC1 (stereo not drawn) | 98.79%
31 | O=c1nc(SCc2ccncc2)c2c(n1CCO)CCCC2 | -12.21%
32 | Cc1ccc(S(=O)(=O)N2C[C@H]3C[C@H](NC(=O)c4ccn(C)n4)[C@H]3C2)cc1 | 0.5687%
33 | COCCN(C)CCN1CC2(CCN(C3CCOCC3)CC2)OC1=O | -18.87%
34 | CC(C)n1cc(CN2CCCN(C(=O)c3cccn3C)CC2)cn1 | 7.673%
35 | CN(C)CCn1ccnc1C1CCCN(c2nccc3ccccc23)C1 (stereo not drawn) | -1.132%
36 | CCC(=O)N1C[C@@H]2CCN(c3cnccn3)C[C@@H]2C1.O=C(O)C(F)(F)F | 109.3%
37 | CN(C(=O)CN1CCCC1c1cnn(C)c1)C1(C#N)CCCCC1 (stereo not drawn) | 17.82%
38 | Cc1noc(COCC(=O)N2CCCCC2c2nccs2)n1 (stereo not drawn) | -17.81%
39 | CNCc1cn(CC2CCN(Cc3cccs3)CC2)nn1 | 1.439%
40 | CCN(CC)S(=O)(=O)CCNc1ncnc2cc(F)c(F)cc12 | 0.3954%
41 | CCc1cc(NC2CCS(=O)(=O)C2)nc(N2CCCCC2)n1 (stereo not drawn) | -10.03%
42 | CCC(N)C(=O)N1CCC(OCc2ccc(Cl)c(Cl)c2)CC1.Cl (stereo not drawn) | 104.6%
43 | O=C(c1cnccn1)N1CCC(Cc2cnc3[nH]ccc3c2)CC1 | 109.1%
44 | Cc1nc(CN2CCCC(N(C)c3cnc4ccccc4n3)C2)no1 (stereo not drawn) | -0.8744%
45 | Cc1nc(CN(C)Cc2csc(-c3cccs3)n2)co1 | -5.147%
46 | COc1ccc(S(=O)(=O)NCC(C)(O)c2cccs2)cc1Cl (stereo not drawn) | 0.9761%
47 | Cc1ccccc1OCCC(=O)N1CCc2nc(C)n(C)c(=O)c2CC1 | 7.029%
48 | COc1ncccc1CNC1CCc2c(ccc(=O)n2C)C1.O=C(O)C(F)(F)F.O=C(O)C(F)(F)F (stereo not drawn) | 100.1%
49 | CN(Cc1ccsc1)Cc1nc(-c2ccncc2)no1 | -1.44%
50 | Cn1cnnc1CNC(=O)Nc1ccc(OC2CCC2)c(F)c1 | 19.99%
51 | CCN1CCN(C(=O)NC(C)c2noc(-c3ccccc3)n2)CC1 (stereo not drawn) | 0.3597%
52 | Cn1c(C(=O)NS(C)(=O)=O)ccc1-c1ccccc1 | -9.851%
53 | CN(Cc1ccsc1)C(=O)Nc1ccc(=O)n(C)c1 | -4.532%
